The panel holds about 83,000 compounds, 20% with a hit somewhere; the sample as a whole holds those more often.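 Plates (96-well) were seeded with cells, treated with compound at one concentration, and incubated for 48 hours before percent growth was determined.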 Activity calls are given as the source filed them. The calls were made as follows: active = growth percent below 10; inactive = the rest.
What was measured:
Experiment in all cases: NCI-60 one-dose screen, 48 h (100 = growth as untreated, 0 = no growth, -100 = all killed)
Details in all cases: 10 µM unless noted
[1] = tested on: SR leukemia
[2] = tested on: RPMI-8226 leukemia
[3] = tested on: OVCAR-8 ovarian
[4] = tested on: OVCAR-5 ovarian
[5] = tested on: OVCAR-4 ovarian
[6] = tested on: SK-OV-3 ovarian
[7] = tested on: IGROV1 ovarian
[8] = tested on: OVCAR-3 ovarian
[9] = tested on: NCI/ADR-RES ovarian
[10] = tested on: HS 578T breast

Measured: growth

COc1cc(-c2nc(-c3nc4ccccc4[nH]3)cc3c2[nH]c2ccccc23)cc(OC)c1OC
inactive: [1] 45.2% | [3] 13.2% | [4] 88.8% | [5] 59.5% | [6] 104% | [7] 18.9% | [8] 31.7% | [9] 32.2%
active: [2] -4.95%

CN(C)c1ncc(-c2ccc(C(F)(F)F)cc2)c(NC2CCCCCC2)n1
active: [2] 1.63%
inactive: [1] 77.5% | [3] 49.8% | [4] 87.3% | [5] 45.4% | [6] 83.1% | [7] 78.6% | [8] 26.5% | [9] 82.1%

COc1ccc(NC(=O)CSc2nc3ccccc3c(=O)n2-c2ccccc2C(F)(F)F)c(OC)c1OC
inactive: [1] 103% | [2] 93.1% | [3] 98% | [4] 97.5% | [5] 97.3% | [6] 89.4% | [7] 127% | [8] 104% | [9] 102%

O=C(O)c1ccc(-n2c(=O)c3ccccc3c3ccccc3c2=O)cc1
inactive: [1] 87.6% | [2] 103% | [3] 111% | [4] 99.6% | [5] 119% | [6] 101% | [7] 116% | [8] 111% | [9] 112%

COc1cc(NS(C)(=O)=O)ccc1Nc1c2ccc([N+](=O)[O-])cc2nc2c(C)cccc12
active: [2] -19.8% | [7] -2.46% | [8] -13%
inactive: [1] 15.6% | [3] 13.7% | [4] 36.8% | [5] 49.1% | [6] 11.2% | [9] 58.6%

O=S(=O)(O)CCl
inactive: [1] 84.9% | [2] 98.7% | [3] 100% | [4] 98.3% | [5] 105% | [6] 107% | [7] 106% | [8] 106% | [9] 103%

CCn1cc(C(=O)O)c(=O)c2cc(F)c(N3CCN(S(=O)(=O)c4c(C)cc(C)cc4C)CC3)cc21
inactive: [1] 64.7% | [2] 64.1% | [3] 81.5% | [4] 88.6% | [5] 91.4% | [6] 101% | [7] 79.4% | [8] 89.2% | [9] 84.8%

Cc1sc2nc(CSc3nnc(-c4ccco4)o3)[nH]c(=O)c2c1C
inactive: [1] 56.6% | [2] 67.3% | [3] 104% | [4] 114% | [5] 105% | [6] 132% | [7] 109% | [8] 108% | [9] 112%

Cc1cccc(-n2c(C)nc3ccc(NC(=O)NCCCl)cc3c2=O)c1
inactive: [1] 95.9% | [2] 97.6% | [3] 107% | [4] 107% | [5] 107% | [6] 102% | [7] 102% | [8] 105% | [9] 95.5%

CCn1cc(C(=O)O)c(=O)c2cc(F)c(N3CCN(S(=O)(=O)c4cccc5ccccc45)CC3)cc21
active: [1] 2.85% | [2] 6.47% | [3] 8.43% | [8] -6.25%
inactive: [4] 15.5% | [5] 23.9% | [6] 15.6% | [7] 13.7% | [9] 21.4%

NC(=O)NC(=O)/C=C/C(=O)OCCCl
inactive: [1] 96.8% | [2] 93.3% | [3] 90.7% | [4] 96.9% | [5] 107% | [6] 105% | [7] 109% | [8] 106% | [9] 109%

Cc1ccc(C(=O)c2sc3nc4c(cc3c2N)CCCC4)c(C)c1
active: [1] 9.04% | [2] -12.3%
inactive: [3] 17.5% | [4] 47.2% | [5] 39.8% | [6] 19.9% | [7] 41.4% | [8] 12% | [9] 13.9%

COc1cc(NCCN=C(N)NC(N)=NC(C)C)c2ncccc2c1
inactive: [1] 74.8% | [2] 73.3% | [3] 87% | [4] 80.2% | [6] 92.3% | [9] 99.4%
active: [5] -40.1% | [7] -4.12% | [8] 6.45%

C[C@]12CC[C@@H]3c4cc(O)c(O)cc4CC[C@H]3[C@@H]1CC[C@@H]2O
inactive: [2] 30.9% | [3] 51.6% | [4] 98% | [5] 49.7% | [6] 29.5% | [7] 60.2% | [8] 11.5% | [9] 28.5%
active: [1] 9.22%

C/C(=C\c1csc(C)n1)[C@@H]1C[C@@H]2O[C@]2(C)CCC[C@H](C)[C@H](O)[C@@H](C)C(=O)C(C)(C)[C@@H](O)CC(=O)N1
inactive: [5] 14.8%
active: [1] -39.1% | [2] -45.3% | [3] -74% | [4] -6.81% | [6] -8.54% | [7] -85.5% | [8] -100% | [9] -70.2%

CCCCNc1nnc(-c2cc(-c3cc4ccccc4o3)nn2-c2ccccc2)o1
inactive: [1] 76.5% | [2] 77.9% | [3] 88% | [4] 105% | [5] 86.7% | [6] 99.4% | [7] 63.9% | [8] 66% | [9] 87.5%

CCCOC(=O)C1(O)CCCC1
inactive: [1] 94.4% | [2] 96.5% | [3] 102% | [4] 87.2% | [5] 102% | [6] 111% | [7] 107% | [8] 129% | [9] 108%

Nc1c(C(=O)c2ccc(F)cc2)sc2nc3c(cc12)CCCC3
inactive: [1] 46.3% | [2] 77.6% | [3] 78.5% | [4] 97% | [5] 83.9% | [6] 73.1% | [7] 77.1% | [8] 87.6% | [9] 44.8%

CC(=O)Nc1nc(C(=O)N2N=C(C)/C(=C/c3cccs3)C2=O)cs1
inactive: [1] 91.9% | [2] 97.4% | [3] 103% | [4] 115% | [5] 106% | [6] 99.4% | [7] 97.1% | [10] 114% | [9] 112%

COc1cc(-c2n[nH]nc2-c2ccc3c(c2)OCCO3)cc(OC)c1OC
inactive: [4] 11.7% | [5] 34.8% | [7] 21.9% | [10] 12.7%
active: [1] 9.29% | [2] 0.653% | [3] 9.51% | [6] 3.32% | [9] 2.71%

O=C(Nc1ccc(Cl)cc1)c1cc(-c2ccc(F)cc2)c2sc(=O)[nH]c2n1
active: [5] -0.62% | [6] 0.427% | [9] 3.43%
inactive: [1] 16.6% | [2] 10.9% | [3] 13% | [4] 72.2% | [7] 29.3% | [10] 29.4%

Nc1c(C(=O)Nc2ccccc2)sc2nc3c(cc12)CCC3
inactive: [1] 39.6% | [2] 83.4% | [3] 88.2% | [4] 99.4% | [5] 78.9% | [6] 95.5% | [7] 90.2% | [10] 92.8% | [9] 66.6%

COC1=CC(c2ccc[nH]2)=N/C1=C\c1[nH]c(C)c(C(=O)CCC(=O)Oc2ccc3c(c2)CCC2C3CC[C@]3(C)[C@@H](O)CC[C@@H]23)c1C (stereo partly specified)
inactive: [4] 27.7% | [5] 43.1% | [6] 51.1% | [7] 16.8% | [10] 20.4%
active: [1] -17.6% | [2] -12.2% | [3] -3.79% | [9] 8.32%

CCN(CC)c1cc(/C=C/c2ccc(OC)c(OC)c2)nc2cc(F)c(F)cc12
inactive: [1] 10.7% | [2] 99.1% | [3] 36% | [4] 88.7% | [5] 87.2% | [7] 19.2% | [9] 41.2%
active: [6] -39.5% | [10] 2.13%

COc1cc(Cn2c(SCC(=O)Nc3cc(OC)c(OC)c(OC)c3)nc3ccccc3c2=O)cc(OC)c1OC
inactive: [1] 66.6% | [2] 96% | [3] 81% | [4] 88.8% | [5] 89.8% | [6] 51.2% | [7] 72.6% | [10] 48.4% | [9] 99.5%

Cc1cc(C)c2c(=O)[nH]c(SCC(=O)Nc3cccc(S(=O)(=O)N(C)C)c3)nc2n1
inactive: [1] 70.8% | [2] 87.5% | [3] 106% | [4] 97.4% | [5] 105% | [6] 103% | [7] 40.6% | [10] 122% | [9] 105%

O=C1Nc2ccc(Br)cc2C1=N/C=c1\[nH]c(=O)/c(=C/c2ccc(Cl)cc2)s1
inactive: [1] 81.6% | [2] 98.2% | [3] 93.6% | [4] 106% | [5] 108% | [6] 91.4% | [7] 105% | [10] 100% | [9] 104%

COc1ccc(/C=C2\C(=O)N(C(=O)c3csc(NC(C)=O)n3)N=C2C)cc1
inactive: [1] 82.2% | [2] 98.4% | [3] 96% | [4] 110% | [5] 109% | [6] 100% | [7] 95.9% | [10] 111% | [9] 105%

COc1cc(OC)c(C(=O)/C=C/c2cccc(C(F)(F)F)c2)c(OC)c1
active: [1] 6.07% | [2] 1.61%
inactive: [3] 14.1% | [4] 42.4% | [5] 31.4% | [6] 42.1% | [7] 11.8% | [10] 15.4% | [9] 17.1%

From PubChem BioAssay (NCI)
